Measured values taken from the supplement of paper PMC11732987, “Enantioselective OTUD7B fragment discovery through chemoproteomics screening and high-throughput optimisation” (Communications Chemistry, 2025).

Experiments:
Assay in all cases: log2 ratio of Biotin-Ahx-Ub-VS probe labelling (fragment/DMSO); higher = less target engagement (more negative = stronger competition), active = hit call of the paper (q ≤ 0.05, log2 ratio ≤ -1)
Conditions in all cases: compound concentration: 200 uM; treatment time: 3 h
USP19 = molecular target: T1, USP19 (UniProt O94966)
T1 sequence (whole entry): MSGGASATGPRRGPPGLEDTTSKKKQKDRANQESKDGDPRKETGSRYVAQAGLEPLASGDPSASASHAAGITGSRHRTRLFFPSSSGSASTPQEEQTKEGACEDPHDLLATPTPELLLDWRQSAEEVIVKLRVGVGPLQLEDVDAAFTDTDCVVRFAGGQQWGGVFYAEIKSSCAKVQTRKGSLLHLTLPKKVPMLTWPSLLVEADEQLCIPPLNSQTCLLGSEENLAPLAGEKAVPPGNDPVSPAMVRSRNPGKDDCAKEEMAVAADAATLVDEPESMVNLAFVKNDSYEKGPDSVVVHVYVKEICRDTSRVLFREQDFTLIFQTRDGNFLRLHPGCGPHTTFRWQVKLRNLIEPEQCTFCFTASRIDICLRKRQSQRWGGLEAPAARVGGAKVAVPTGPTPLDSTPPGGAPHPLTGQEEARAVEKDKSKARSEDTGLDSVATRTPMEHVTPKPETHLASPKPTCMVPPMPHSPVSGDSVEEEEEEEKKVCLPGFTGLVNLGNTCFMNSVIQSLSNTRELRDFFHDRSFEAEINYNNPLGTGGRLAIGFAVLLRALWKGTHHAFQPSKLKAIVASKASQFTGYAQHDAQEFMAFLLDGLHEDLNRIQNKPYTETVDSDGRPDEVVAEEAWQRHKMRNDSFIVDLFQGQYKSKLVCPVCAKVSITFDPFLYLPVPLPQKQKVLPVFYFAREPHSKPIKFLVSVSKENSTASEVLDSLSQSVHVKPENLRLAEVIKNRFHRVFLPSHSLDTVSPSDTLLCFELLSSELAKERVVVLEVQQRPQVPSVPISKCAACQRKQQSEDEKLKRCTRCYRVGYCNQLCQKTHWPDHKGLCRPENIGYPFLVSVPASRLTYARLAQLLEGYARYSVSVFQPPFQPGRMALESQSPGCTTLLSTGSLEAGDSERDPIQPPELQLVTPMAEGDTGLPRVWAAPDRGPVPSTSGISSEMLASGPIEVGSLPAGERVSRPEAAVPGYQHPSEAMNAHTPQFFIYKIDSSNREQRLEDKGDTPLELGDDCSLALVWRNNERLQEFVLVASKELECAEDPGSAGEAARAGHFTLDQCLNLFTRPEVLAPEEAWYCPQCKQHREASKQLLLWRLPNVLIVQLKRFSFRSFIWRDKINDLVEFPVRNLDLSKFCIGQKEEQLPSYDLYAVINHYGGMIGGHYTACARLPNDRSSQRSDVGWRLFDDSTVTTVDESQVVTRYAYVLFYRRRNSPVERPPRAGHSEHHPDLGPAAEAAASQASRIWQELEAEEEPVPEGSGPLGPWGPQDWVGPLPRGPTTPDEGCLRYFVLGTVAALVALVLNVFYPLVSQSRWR
In short: (§1)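 Fragment (200 µM) or vehicle was incubated for 3 h with triplicate HEK293T lysate samples of 495 µg, which were then treated with Biotin-Ahx-Ub-VS at 0.5 µM final for 1 h. Labelled DUBs were enriched on NeutrAvidin, digested with LysC and trypsin, and analysed by diaPASEF LC-MS/MS. Values are average log2 fragment/vehicle ratios from an unpaired t-test on global-median-normalised Spectronaut label-free quantities, using proteins with ≥2 unique peptides.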

USP24 = USP24 (UniProt Q9UPU5)
In short: as §1

USP25 = molecular target: T2, USP25 (UniProt Q9UHP3)
T2 sequence (whole entry): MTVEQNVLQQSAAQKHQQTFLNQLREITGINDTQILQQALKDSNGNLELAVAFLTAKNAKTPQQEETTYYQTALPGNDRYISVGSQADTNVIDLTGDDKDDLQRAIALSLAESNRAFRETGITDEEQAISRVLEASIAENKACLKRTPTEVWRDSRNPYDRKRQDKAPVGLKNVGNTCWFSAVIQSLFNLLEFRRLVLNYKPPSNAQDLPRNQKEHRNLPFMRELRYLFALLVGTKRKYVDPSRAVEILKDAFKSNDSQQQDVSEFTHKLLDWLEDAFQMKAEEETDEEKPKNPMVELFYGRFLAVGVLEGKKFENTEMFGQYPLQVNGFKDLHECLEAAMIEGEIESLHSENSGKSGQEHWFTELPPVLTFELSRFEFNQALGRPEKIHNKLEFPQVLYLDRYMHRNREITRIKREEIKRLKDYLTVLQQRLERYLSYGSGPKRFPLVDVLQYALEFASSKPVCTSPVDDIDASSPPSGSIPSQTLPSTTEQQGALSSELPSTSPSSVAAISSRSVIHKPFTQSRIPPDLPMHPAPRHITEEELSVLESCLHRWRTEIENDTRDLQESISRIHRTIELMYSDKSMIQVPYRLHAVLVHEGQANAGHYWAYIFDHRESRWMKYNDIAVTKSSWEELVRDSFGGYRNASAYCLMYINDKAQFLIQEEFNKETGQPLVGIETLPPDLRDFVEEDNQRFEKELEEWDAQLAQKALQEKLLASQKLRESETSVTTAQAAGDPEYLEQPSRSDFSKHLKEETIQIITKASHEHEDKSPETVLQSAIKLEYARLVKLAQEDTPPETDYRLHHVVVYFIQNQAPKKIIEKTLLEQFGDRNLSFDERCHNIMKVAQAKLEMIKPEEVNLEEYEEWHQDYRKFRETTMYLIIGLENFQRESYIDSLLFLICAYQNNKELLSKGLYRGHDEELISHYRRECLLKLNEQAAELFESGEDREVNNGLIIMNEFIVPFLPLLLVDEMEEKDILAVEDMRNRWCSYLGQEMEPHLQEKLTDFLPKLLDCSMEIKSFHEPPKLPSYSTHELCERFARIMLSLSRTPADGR
In short: as §1

USP28 = molecular target: T3, USP28 (UniProt Q96RU2)
T3 sequence (whole entry): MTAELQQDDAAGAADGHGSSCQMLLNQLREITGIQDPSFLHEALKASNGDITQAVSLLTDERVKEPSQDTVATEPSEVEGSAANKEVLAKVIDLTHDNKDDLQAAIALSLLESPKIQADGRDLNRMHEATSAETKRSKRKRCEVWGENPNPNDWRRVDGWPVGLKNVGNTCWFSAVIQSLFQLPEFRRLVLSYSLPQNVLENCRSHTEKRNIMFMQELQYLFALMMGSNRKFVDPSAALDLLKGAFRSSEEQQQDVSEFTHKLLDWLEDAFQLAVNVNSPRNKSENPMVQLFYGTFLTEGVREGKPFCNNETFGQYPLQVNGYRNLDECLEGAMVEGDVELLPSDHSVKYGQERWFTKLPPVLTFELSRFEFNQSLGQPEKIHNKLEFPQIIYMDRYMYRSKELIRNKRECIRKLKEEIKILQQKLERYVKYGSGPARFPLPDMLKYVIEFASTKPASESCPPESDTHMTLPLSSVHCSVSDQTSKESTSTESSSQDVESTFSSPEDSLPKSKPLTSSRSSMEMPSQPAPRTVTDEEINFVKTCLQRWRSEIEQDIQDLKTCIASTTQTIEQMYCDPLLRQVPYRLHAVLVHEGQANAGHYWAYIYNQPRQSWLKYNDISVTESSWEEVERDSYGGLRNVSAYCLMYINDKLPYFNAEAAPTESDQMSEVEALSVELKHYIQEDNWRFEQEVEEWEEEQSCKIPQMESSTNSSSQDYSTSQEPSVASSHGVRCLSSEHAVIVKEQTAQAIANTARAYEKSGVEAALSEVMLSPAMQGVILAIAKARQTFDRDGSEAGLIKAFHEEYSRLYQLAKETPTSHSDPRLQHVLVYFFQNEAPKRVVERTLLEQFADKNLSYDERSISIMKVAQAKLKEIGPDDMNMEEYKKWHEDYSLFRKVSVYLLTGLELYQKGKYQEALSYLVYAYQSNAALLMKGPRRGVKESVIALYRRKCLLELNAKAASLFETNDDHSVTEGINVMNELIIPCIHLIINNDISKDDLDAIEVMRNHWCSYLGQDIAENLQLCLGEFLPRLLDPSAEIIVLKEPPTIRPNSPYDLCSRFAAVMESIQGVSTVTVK
In short: as §1

Measured: log2 ratio of Biotin-Ahx-Ub-VS probe labelling

USP24, sequence (Q9UPU5 whole entry): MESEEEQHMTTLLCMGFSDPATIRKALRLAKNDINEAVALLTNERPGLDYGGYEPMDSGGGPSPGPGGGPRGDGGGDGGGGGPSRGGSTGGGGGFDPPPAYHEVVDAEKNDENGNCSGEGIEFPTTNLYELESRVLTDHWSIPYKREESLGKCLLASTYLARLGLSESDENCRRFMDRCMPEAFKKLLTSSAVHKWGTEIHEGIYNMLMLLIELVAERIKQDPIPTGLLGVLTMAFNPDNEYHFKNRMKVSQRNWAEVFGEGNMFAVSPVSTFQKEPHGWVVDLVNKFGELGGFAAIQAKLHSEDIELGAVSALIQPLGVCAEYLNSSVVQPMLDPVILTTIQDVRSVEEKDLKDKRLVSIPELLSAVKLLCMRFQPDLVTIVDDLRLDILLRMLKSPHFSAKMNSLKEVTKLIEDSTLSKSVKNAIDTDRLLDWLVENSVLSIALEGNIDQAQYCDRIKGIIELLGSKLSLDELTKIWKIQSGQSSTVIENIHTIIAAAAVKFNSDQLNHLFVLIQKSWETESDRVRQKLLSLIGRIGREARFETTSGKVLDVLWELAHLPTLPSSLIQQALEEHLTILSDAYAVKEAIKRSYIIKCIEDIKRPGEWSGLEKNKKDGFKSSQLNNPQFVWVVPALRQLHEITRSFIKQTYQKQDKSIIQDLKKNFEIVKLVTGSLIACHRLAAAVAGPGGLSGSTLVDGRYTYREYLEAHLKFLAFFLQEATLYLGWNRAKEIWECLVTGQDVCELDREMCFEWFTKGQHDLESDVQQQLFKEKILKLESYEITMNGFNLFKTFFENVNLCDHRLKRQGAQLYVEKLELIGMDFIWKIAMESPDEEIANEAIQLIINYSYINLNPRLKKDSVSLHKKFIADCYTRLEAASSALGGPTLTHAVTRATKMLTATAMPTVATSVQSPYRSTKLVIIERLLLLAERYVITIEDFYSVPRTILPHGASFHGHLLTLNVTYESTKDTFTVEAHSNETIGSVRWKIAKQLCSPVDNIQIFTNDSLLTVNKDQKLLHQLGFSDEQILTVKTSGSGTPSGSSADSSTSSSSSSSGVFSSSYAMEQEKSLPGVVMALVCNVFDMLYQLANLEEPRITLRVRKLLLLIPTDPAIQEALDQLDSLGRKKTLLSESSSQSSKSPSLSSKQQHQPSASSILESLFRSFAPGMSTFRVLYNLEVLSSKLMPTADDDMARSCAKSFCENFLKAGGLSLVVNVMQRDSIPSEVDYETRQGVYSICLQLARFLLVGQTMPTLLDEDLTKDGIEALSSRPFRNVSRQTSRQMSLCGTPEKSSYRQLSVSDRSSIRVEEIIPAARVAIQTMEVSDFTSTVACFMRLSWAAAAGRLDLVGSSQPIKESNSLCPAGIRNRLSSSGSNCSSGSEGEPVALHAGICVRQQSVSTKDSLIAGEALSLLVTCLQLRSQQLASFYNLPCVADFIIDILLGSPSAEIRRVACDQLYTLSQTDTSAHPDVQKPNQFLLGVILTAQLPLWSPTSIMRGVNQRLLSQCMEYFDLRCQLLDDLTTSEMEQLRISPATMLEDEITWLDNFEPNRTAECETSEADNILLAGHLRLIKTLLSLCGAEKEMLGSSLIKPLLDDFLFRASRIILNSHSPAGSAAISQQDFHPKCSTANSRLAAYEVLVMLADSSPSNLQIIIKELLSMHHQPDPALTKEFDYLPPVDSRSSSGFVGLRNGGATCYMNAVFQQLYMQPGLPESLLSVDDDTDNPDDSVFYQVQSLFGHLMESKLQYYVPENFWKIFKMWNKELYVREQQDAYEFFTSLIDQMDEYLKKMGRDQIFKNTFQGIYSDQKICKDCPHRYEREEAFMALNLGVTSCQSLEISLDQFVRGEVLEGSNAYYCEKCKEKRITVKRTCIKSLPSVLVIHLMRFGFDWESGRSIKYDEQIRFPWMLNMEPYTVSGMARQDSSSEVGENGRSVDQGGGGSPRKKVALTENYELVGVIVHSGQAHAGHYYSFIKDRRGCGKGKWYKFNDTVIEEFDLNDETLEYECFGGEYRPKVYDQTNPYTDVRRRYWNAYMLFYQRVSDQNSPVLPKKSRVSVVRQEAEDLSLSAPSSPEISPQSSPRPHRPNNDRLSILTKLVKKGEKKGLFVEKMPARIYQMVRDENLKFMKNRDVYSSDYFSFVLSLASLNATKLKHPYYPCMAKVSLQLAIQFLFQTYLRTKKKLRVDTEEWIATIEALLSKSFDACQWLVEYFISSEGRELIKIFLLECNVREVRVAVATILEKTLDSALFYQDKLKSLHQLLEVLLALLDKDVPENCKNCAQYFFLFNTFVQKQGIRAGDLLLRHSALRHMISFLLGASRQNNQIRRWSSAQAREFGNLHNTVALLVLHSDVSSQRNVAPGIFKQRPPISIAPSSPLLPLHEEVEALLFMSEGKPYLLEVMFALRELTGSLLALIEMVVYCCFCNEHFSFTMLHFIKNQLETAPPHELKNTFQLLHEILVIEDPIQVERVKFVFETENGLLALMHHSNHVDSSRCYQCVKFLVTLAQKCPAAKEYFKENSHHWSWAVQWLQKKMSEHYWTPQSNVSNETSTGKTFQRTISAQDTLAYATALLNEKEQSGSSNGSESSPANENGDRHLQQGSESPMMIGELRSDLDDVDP

Cc1noc(C)c1CNC(=O)CCl
inactive: USP19 -0.666 | USP24 -0.8 | USP25 -0.554 | USP28 -0.971
